# Most compounds without a hit are left out; they make up all but 19% or so of the library.
# IL-1B inflam inh = qHTS for Inhibitors of Inflammasome Signaling: IL-1-beta AlphaLISA Primary Screen; THP-1 LPS/ATP IL-1B secretion, AlphaLISA, 16 h; hits give low values; activity change, % at 57.5 µM; 360,000 tested, 4.7% active; in the data active = activity change below about -50%; inconclusive = mostly about -30% to -49%
#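 Secreted IL-1B measured by AlphaLISA bead assay after 16 h compound exposure of THP-1 cells; compounds (final up to 57.5 uM) added 1 h before LPS (250 ng/mL) and ATP (1.25 mM) stimulation; lower signal means less secretion.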
# HT1080 IDH1KD tx = qHTS for induction of synthetic lethality in tumor cells producing 2HG: qHTS for the HT-1080-IDH1KD cell line; HT-1080 IDH1 knockdown viability, ATP luminescence, 48 h; Potency, µM (top dose mostly 46.1 µM), usual class: cytotoxic; 360,000 tested, 2% active
#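 CellTiter-Glo luminescence after 48 h compound exposure at 37 degrees C of IDH1-knockdown HT-1080 cells in 5% FBS RPMI. %Activity scaled between DMSO wells and cell-free media wells, with curves fitted and assigned curve classes.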
# ELG1 DNA repair = qHTS screen for small molecules that inhibit ELG1-dependent DNA repair in human embryonic kidney (HEK293T) cells expressing luciferase-tagged ELG1; 330,000 tested, 2.3% active; HEK293T ELG1-luciferase reporter, luminescence, 16 h; DNA damage induced by 5-fluorouridine; Potency, µM (highest dose often 46.1 µM), hits mostly inhibitors; also: nearly all actives have a fitted effect of over 55% in size
#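 Reporter activity after DNA damage by 5-fluorouridine is monitored. Compound-treated cells incubate 16 hr at 37 °C, then ONE-Glo is added for 30 min before luminescence reading.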
# TDP1 cell noCPT = qHTS for Inhibitors of human tyrosyl-DNA phosphodiesterase 1 (TDP1): qHTS in cells in absence of CPT; DT40 Tdp1-/- hTDP1 cells, no CPT, ATP luminescence, 48 h; Potency, µM (series often up to 46.2 µM), most hits filed as inhibitors; 420,000 tested, 15% active; AID 686978, 2013; also: nearly all actives have a fitted effect of over 55% in size
#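 Chicken DT40 Tdp1-/- cells complemented with human TDP1, screened without camptothecin (DMSO vehicle only), 400 cells/well. Compounds pin-transferred, cells incubated at 37 °C for at least 48 hr. Growth read as ATP-dependent luminescence (CellTiter-Glo, 30 min at RT).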
# TDP1 cell CPT = qHTS for Inhibitors of human tyrosyl-DNA phosphodiesterase 1 (TDP1): qHTS in cells in presence of CPT; 420,000 tested, 12% active; chicken DT40 Tdp1-/-;hTDP1 cells + 20 nM CPT, ATP luminescence, 48 h; Potency, µM (highest dose often 46.2 µM), actives largely listed as inhibitors; also: nearly all actives have a fitted effect of over 55% in size
#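 Chicken DT40 Tdp1-/- cells stably complemented with human TDP1 were seeded at 400 cells/well in medium containing 20 nM camptothecin, exposed to pin-transferred compounds, and grown at 37 °C for at least 48 hr. Viability was read as ATP luminescence.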
# HT1080-NT tox = qHTS for induction of synthetic lethality in tumor cells producing 2HG: qHTS for the HT-1080-NT fibrosarcoma cell line; HT-1080-NT fibrosarcoma viability, CellTiter-Glo ATP luminescence, 48 h; Potency, µM (series often up to 46.1 µM), hits mostly cytotoxic; 360,000 tested, 1.6% active; AID 686970, 2013;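 also: NT is the 2HG producing partner of a matched IDH1 knockdown line; nearly all actives have a fitted effect of over 55% in size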
#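 Fibrosarcoma NT cells, 750 per well in 5% FBS RPMI, were exposed to compound for 48 hours. Viability: CellTiter-Glo luminescence.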
# Numbers stand for hits; – = inactive; ? = inconclusive; · = no result shown. Unless noted, calls follow the shape of the dose curve; as a rule, active = well fitted curve in the direction sought with a large enough effect; inconclusive = small, poorly fitted or top-dose-only effect, or another doubt; inactive = no such curve, though single readings can be large; an effect the other way counts as inactive or inconclusive.
SMILES,IL-1B inflam inh,HT1080 IDH1KD tx,ELG1 DNA repair,TDP1 cell noCPT,TDP1 cell CPT,HT1080-NT tox
CCCS(=O)(=O)N1CCCC(C(=O)N2CCCCC2)C1 (stereo unspecified),–,–,–,–,–,–
CN(c1ccc(OCC(=O)Nc2nc3ccccc3s2)cc1)S(=O)(=O)c1ccccc1,–,?,8.2µM,–,–,–
CC1(C)C(C=C(Cl)Cl)C1C(=O)Nc1ccc([N+](=O)[O-])cc1 (stereo unspecified),-99,?,–,16µM,18µM,23µM
CN(c1ccccc1)S(=O)(=O)c1cccc(C(=O)OCC(=O)Nc2ccc(C(N)=O)cc2)c1,–,–,?,?,?,–
COc1ccccc1Oc1ncnc2c1cnn2-c1ccccc1,–,–,?,?,–,–
Cc1noc(C)c1-c1ccc2ncnc(N(C)Cc3ccco3)c2c1,·,·,·,12µM,?,·
Cc1ccc(CSCCC(=O)N2CCN(c3cc(C)ccc3C)CC2)cc1,·,·,·,13µM,23µM,·
CC1(C(=O)NS(=O)(=O)c2cccc(F)c2)CCN1C(=O)c1cccc(F)c1 (stereo unspecified),–,–,·,–,–,–
COc1ccc(CCNC(=O)c2ccccc2NC(=O)c2ccco2)cc1OC,–,–,18.4µM,?,–,–
O=CNc1cc(-c2ccccc2)cn2c(-c3ccc(F)c(Cl)c3)cnc12,–,?,·,23µM,23µM,–
CCN1CCN(CCCNC(=O)c2cc3c(=O)n(C)c4ccccc4c3s2)CC1,·,·,·,10µM,?,·
N#Cc1ccc(C23CC4(C2)[C@H](CN(CC2CCCCC2)[C@@H]4c2ccccc2)C3c2ccccc2)cc1 (stereo partly specified),–,–,–,16.4µM,?,–
COc1ccc(C(C)=NNC(=O)c2cccc(S(=O)(=O)N3CCCC3)c2)cc1,–,–,–,–,–,–
Cc1ccc2c(c1)c1c(n2CC(O)CN2CCOCC2)CCCC1 (stereo unspecified),·,·,–,·,·,·
COc1ccc(C(=O)N2CCN(c3ccccc3Cl)CC2)cc1S(=O)(=O)NC1CC1,–,–,–,4.1µM,?,–
Cc1cc(S(=O)(=O)Nc2ncnc3sccc23)ccc1F,–,–,·,–,–,–
N#Cc1c(-c2ccc(F)cc2)cc(-c2cccs2)nc1SCC(=O)O,–,–,–,?,–,–
CCOC(=O)c1c(NC(=O)COc2cccc3c2CCN(C)C3=O)sc2c1CCC2,–,?,18µM,9.2µM,13µM,?
Cc1ccc(CN2CCN(Cc3ccccc3C(F)(F)F)CC2)cc1,–,–,–,?,?,–
N#Cc1cnc2c(-c3ccccc3)c(-c3ccccc3)nn2c1N,–,–,–,18.4µM,23.1µM,–
COc1ccc(N(C(=O)c2ccc(S(=O)(=O)N3CCCC3)cc2)C2C=CS(=O)(=O)C2)cc1 (stereo unspecified),–,–,–,–,–,–
O=C(/C=C/c1ccco1)c1cccnc1,–,–,–,?,–,–
Cn1ccnc1COc1ccc(C=O)cc1,–,–,–,–,–,–
CC1(C(=O)NCc2cccc3ccccc23)CCN1C(=O)C1(c2ccccc2)CCCC1 (stereo unspecified),-52,?,·,21µM,23µM,?
O=C(Nc1cc(=O)c2ccccc2o1)N1CCCCC1,–,–,15µM,–,–,–
SMILES,IL-1B inflam inh,HT1080 IDH1KD tx,ELG1 DNA repair,TDP1 cell noCPT,TDP1 cell CPT,HT1080-NT tox
Oc1ccc(Cl)cc1-c1cc(-c2ccccc2Cl)[nH]n1,–,–,–,–,–,–
CCC1CCCCN1CCCNC(=O)c1cn(CC)c2ccc(S(=O)(=O)N3CCc4ccccc4C3)cc2c1=O (stereo unspecified),-99,–,–,?,?,–
COc1cc(NC(=O)c2cc(-c3ccco3)on2)cc(OC)c1OC,–,–,–,?,?,–
Cc1c(NC(=O)C(F)(F)F)ccc2nc3c(=O)n(C)c(=O)n(C)c3nc12,·,·,·,16µM,?,·
CCOC(=O)c1c(C)[nH]c(C(=O)N(C)Cc2cccc(OC)c2OC)c1C,–,–,16.4µM,?,?,–
COCc1nnc(SCC(=O)NCc2ccccc2)n1-c1ccccc1,–,–,–,–,–,–
Cc1ccc(C(=O)N2CCN(c3ccc(F)cc3)CC2)cc1NC(=O)c1nsc2ccccc12,·,·,·,20.6µM,16.4µM,·
COc1ccc(-c2cc(C(F)F)n3ncc(C(=O)NCC4CCCO4)c3n2)cc1 (stereo unspecified),–,?,2.1µM,?,?,?
Cc1ccc(CNc2ccccc2C(=O)O)s1,–,–,–,–,–,–
CCc1ccccc1NC(=O)CCc1c(C)nn(-c2ccc(N3CCOCC3)nn2)c1C,–,–,–,–,–,–
COc1cc(/C=N/Nc2ccc(S(N)(=O)=O)cc2[N+](=O)[O-])cc(OC)c1O,–,–,9.2µM,–,–,–
CN(Cc1ccco1)C(=O)c1ccc(CNS(=O)(=O)c2ccc3c(c2)C(C)(C)C(=O)N3C)cc1,–,–,–,–,–,–
Cc1ccc(-c2nnc(Nc3ccc(O)cc3)c3ccccc23)cc1S(=O)(=O)N1CCCCC1,·,·,·,18µM,7.3µM,·
COC(=O)c1c(C)n(-c2ccc(C)cc2)c2ccc(O)cc12,–,20µM,–,18µM,35µM,13µM
COCCCNC(=O)c1ccccc1N(Cc1ccccc1)S(=O)(=O)c1ccc(OC)cc1,–,–,–,20.6µM,?,?
COc1ccc(-c2nc3c4ccccc4[nH]c(=O)n3n2)cc1,–,–,·,?,?,?
CC1CC(C)CN(CCOCCSc2ccc(Cl)cc2)C1 (stereo unspecified),?,?,–,16.4µM,20.6µM,?
CCN1CC=C2C(C1)C(c1ccc(Cl)s1)C(C#N)=C(N)C2(C#N)C#N (stereo unspecified),–,–,–,?,16µM,–
C=CCNC(=O)Cn1nnc(-c2ccc(-c3ccc(OC)cc3)cc2)n1,–,–,?,–,–,–
CC(=O)c1cccc(NC(=O)CNC(=O)c2sc3ccccc3c2Cl)c1,–,?,–,?,?,?
CC1CN(C(=O)COC(=O)c2cnc(Cl)c(Cl)c2)CC(C)O1 (stereo unspecified),-72,–,–,–,–,–
Cc1ccccc1NC(=O)CCc1nnc2ccc(N3CCC4(CC3)OCCO4)nn12,–,–,–,–,–,–
O=C1C[C@H](c2ccccc2)Oc2cc(O)cc(O)c21,·,·,·,–,–,·

# Screens deposited in PubChem by National Center for Advancing Translational Sciences (NCATS).
